Screening results as filed in PubChem.
TDP1 cell CPT: qHTS for Inhibitors of human tyrosyl-DNA phosphodiesterase 1 (TDP1): qHTS in cells in presence of CPT; Potency, µM (titrated, usually from 46.2 µM), usual class: inhibitors; chicken DT40 Tdp1-/-;hTDP1 cells + 20 nM CPT, ATP luminescence, 48 h; 420,000 tested, 12% active; note: nearly all actives have a fitted effect of over 55% in size
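Chicken DT40 Tdp1-/- cells stably complemented with human TDP1 were seeded at 400 cells/well in medium containing 20 nM camptothecin, exposed to pin-transferred compounds, and grown at 37 °C for at least 48 hr. Viability was read as ATP luminescence.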
Chronic BCR inh: qHTS Assay to Find Inhibitors of Chronic Active B-Cell Receptor Signaling; ABC-DLBCL IkBa-CBG/CBR reporter, luminescence ratio, 4 h; Potency, µM (titrated, usually from 46.1 µM), most hits filed as inhibitors; 340,000 tested, 0.05% active; active = well fitted inhibition curve with a large enough effect in the signal ratio, with a control signal flat, not every such curve was filed as active; inconclusive = small, poorly fitted or top-dose-only effect, or effect the other way, or a change in a side signal; the % refers to the signal ratio
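TMD8 human ABC-DLBCL cells with doxycycline-inducible IκBα–green luciferase fusion and unfused red luciferase, in 0.5% FBS medium; compounds up to 46 uM, 4 h at 37C. Green/red luminescence ratio, filter-overlap corrected, fitted to concentration-response curves.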
MCF10A rereplic: A quantitative high throughput screen for small molecules that induce DNA re-replication in MCF 10a normal breast cells; MCF 10A DNA re-replication, Hoechst nuclear intensity, 48 h; Potency, µM (doses to about 46.1 µM), usual class: activators; 350,000 tested, 2.9% active; AID 624296, 2012; note: nearly all actives have a fitted effect of over 50% in size
DT40 TDP1 no CPT: qHTS for Inhibitors of human tyrosyl-DNA phosphodiesterase 1 (TDP1): qHTS in cells in absence of CPT | DT40 Tdp1-/- hTDP1 cells, no CPT, ATP luminescence, 48 h | Potency, µM (doses to about 46.2 µM), most hits filed as inhibitors | 420,000 tested, 15% active; note: nearly all actives have a fitted effect of over 55% in size
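Growth of hTDP1-complemented DT40 Tdp1-knockout cells is measured by ATP luminescence after at least 48 hr compound exposure at 37 °C, with DMSO substituting for the 20 nM CPT used in the parallel screen.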
IL1B secr inh: qHTS for Inhibitors of Inflammasome Signaling: IL-1-beta AlphaLISA Primary Screen; AID 743279, 2014; 360,000 tested, 4.7% active; activity change, % at 57.5 µM; THP-1 LPS/ATP IL-1B secretion, AlphaLISA, 16 h; hits give low values; in the data active = activity change below about -50%; inconclusive = mostly about -30% to -49%
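THP-1 cells pretreated 1 hr with compounds (up to 57.5 uM final), then stimulated with LPS (250 ng/mL final) plus ATP (1.25 mM final); secreted IL-1B measured by AlphaLISA after 16 hr, decreased signal indicating inhibition.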
SW480 rerep: A quantitative high throughput screen for small molecules that induce DNA re-replication in SW480 colon adenocarcinoma cells; SW480 DNA re-replication, Hoechst DNA content imaging, 48 h; Potency, µM (series often up to 46.1 µM), hits mostly activators; 340,000 tested, 1.8% active; AID 624297, 2012; note: nearly all actives have a fitted effect of over 55% in size
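Image-based read-out: total Hoechst fluorescence of nuclei (405 nm excitation, 500-530 nm emission), with hits raising the fraction of high-intensity nuclei. SW480 colon cells incubated 48 hr with compounds at 37 C.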
Hits are given with their value; [ ] = another dose, or the depositor's remark. Rows were chosen to be rich in hits. Some 19% of all compounds tested hit in one or more screens of this group. Unless noted, calls come from the whole dose curve; as a rule, active = well fitted curve in the direction sought with a large enough effect; inconclusive = small, poorly fitted or top-dose-only effect, or another doubt; inactive = no such curve, though single readings can be large; an effect the other way counts as inactive or inconclusive.

Screening CC1=CC(=O)C=C(C)C1=NOC(=O)c1cccc([N+](=O)[O-])c1 returned TDP1 cell CPT 10.3µM, Chronic BCR inh inconclusive, MCF10A rereplic inconclusive, DT40 TDP1 no CPT inconclusive, IL1B secr inh inactive and SW480 rerep inactive.
Screening O=C(NCc1ccccc1Cl)c1cc(C(=O)C2CC2)c[nH]1 returned TDP1 cell CPT inconclusive, Chronic BCR inh inactive, MCF10A rereplic inactive, DT40 TDP1 no CPT inactive, IL1B secr inh inactive and SW480 rerep inactive.
`COCC(C)NS(=O)(=O)c1ccc(C(=O)NCCCn2ccc3ccccc32)cc1` (configuration not stated) gave TDP1 cell CPT inconclusive, Chronic BCR inh inconclusive, MCF10A rereplic inactive, DT40 TDP1 no CPT inactive, IL1B secr inh inactive and SW480 rerep inactive.
`C/C(=N\NC(=S)Nc1cccc(C)c1)c1ccccc1` gave TDP1 cell CPT 2.8µM, Chronic BCR inh inconclusive, MCF10A rereplic inactive, DT40 TDP1 no CPT 1.1µM, IL1B secr inh inactive and SW480 rerep inactive[9.22 µM].
Screening COc1cccc(Nc2nc3cc(C)ccc3nc2NS(=O)(=O)c2ccc(Cl)cc2)c1 returned TDP1 cell CPT 5.17µM, Chronic BCR inh inconclusive and DT40 TDP1 no CPT 4.11µM.
Screening O=C(CC1SC(=O)N(c2ccccc2)C1=O)Nc1ccc(Br)cc1 (configuration not stated) returned TDP1 cell CPT 2.59µM, Chronic BCR inh inconclusive, MCF10A rereplic inactive, DT40 TDP1 no CPT 5.8µM, IL1B secr inh inactive and SW480 rerep inactive.
Cc1ccc(N2CCN(S(=O)(=O)c3cc(Br)cc4c3N(C(=O)C3CC3)CC4)CC2C)cc1 (configuration not stated) was read as TDP1 cell CPT 13µM and DT40 TDP1 no CPT 16µM.
`CCN(CC)C(=O)CSc1nc(N)c(C#N)c(-c2cccs2)c1C#N` gave TDP1 cell CPT inactive, Chronic BCR inh inconclusive, MCF10A rereplic inactive, DT40 TDP1 no CPT inactive, IL1B secr inh inactive and SW480 rerep inactive.
CN(N)c1nc(-c2ccccc2)cc(-c2ccccc2)n1 was read as TDP1 cell CPT inconclusive, Chronic BCR inh inactive, MCF10A rereplic inconclusive, DT40 TDP1 no CPT inconclusive, IL1B secr inh -63.9 and SW480 rerep inactive.
Screening CCc1ccccc1OCCSc1nnc(-c2cc(OC)c(OC)c(OC)c2)o1 returned TDP1 cell CPT 18µM and DT40 TDP1 no CPT 18µM.
Cc1ccc2c(=O)cc(C(=O)Nc3c(C(=O)c4ccccc4)oc4ccccc34)oc2c1 was read as TDP1 cell CPT inactive and DT40 TDP1 no CPT inactive.
For Cn1cc(C(=O)C(=O)NC2CCCCC2)c2ccccc21 the results were TDP1 cell CPT inactive, Chronic BCR inh inconclusive, MCF10A rereplic inactive, DT40 TDP1 no CPT inactive, IL1B secr inh inactive and SW480 rerep inactive.
For CCOc1ccc(-n2c(C)c(C(=O)OC)c3cc(O)ccc32)cc1 the results were TDP1 cell CPT inactive, Chronic BCR inh inactive, MCF10A rereplic inactive, DT40 TDP1 no CPT inconclusive, IL1B secr inh inactive and SW480 rerep inactive.
For COc1ccc(-n2c(=O)c3c(c4cc(OC)ccc4n3C)n(Cc3cccc(OC)c3)c2=O)cc1 the results were TDP1 cell CPT inactive and DT40 TDP1 no CPT inactive.
For Cc1cccc(C(=O)O/N=C(\N)c2cccc([N+](=O)[O-])c2)c1 the results were TDP1 cell CPT inactive, Chronic BCR inh inactive, MCF10A rereplic inactive, DT40 TDP1 no CPT inactive, IL1B secr inh inactive and SW480 rerep inactive.
O=C(CN1CCCCCC1)Nc1ccc(F)c(F)c1 was read as TDP1 cell CPT inactive, Chronic BCR inh inactive, MCF10A rereplic inactive, DT40 TDP1 no CPT inactive, IL1B secr inh inactive and SW480 rerep inactive.
CC(C)(C)c1ccc(S(=O)(=O)N2CCC(CO)(CC3CCCCO3)CC2)cc1 (configuration not stated) was read as TDP1 cell CPT inconclusive, Chronic BCR inh inactive, MCF10A rereplic inactive, DT40 TDP1 no CPT inconclusive, IL1B secr inh -72 and SW480 rerep inactive.
Screening CCOC(=O)C1=C(CN2CCC(C)CC2)NC(=O)NC1c1ccc(OC(C)C)cc1 (configuration not stated) returned TDP1 cell CPT 23.1µM and DT40 TDP1 no CPT inconclusive.
O=C1Nc2ccccc2Oc2cc(Oc3ccc(Cl)cc3)ccc21 was read as TDP1 cell CPT inactive, Chronic BCR inh inconclusive and DT40 TDP1 no CPT inconclusive.
`CCOC(=O)CSc1nc(N)c2c3c(sc2n1)CCCC3` gave TDP1 cell CPT inactive, Chronic BCR inh inconclusive, MCF10A rereplic inactive, DT40 TDP1 no CPT inactive, IL1B secr inh inactive and SW480 rerep inactive.
`COc1ccc(/C=N/NC(=O)c2cc3c(OC)ccc(OC)c3[nH]2)cc1O` gave TDP1 cell CPT 0.37µM, Chronic BCR inh inconclusive, MCF10A rereplic inconclusive, DT40 TDP1 no CPT 0.21µM, IL1B secr inh inactive and SW480 rerep inconclusive.
Screening Cc1cccc(C)c1OCC(=O)Nc1cccc(-c2nnc(-c3ccccc3)o2)c1 returned TDP1 cell CPT 18µM, Chronic BCR inh inconclusive, MCF10A rereplic inconclusive, DT40 TDP1 no CPT 16µM, IL1B secr inh inactive and SW480 rerep inactive.
`CC(C)(C)CN1CCNC[C@H]1Cc1ccc(O)cc1` gave TDP1 cell CPT inconclusive, Chronic BCR inh inactive, MCF10A rereplic inactive, DT40 TDP1 no CPT inactive, IL1B secr inh inactive and SW480 rerep inactive.
For O=C(c1cccnc1)C1CCCN(Cc2ccc3c(c2)CN(C(=O)c2ccc4[nH]ccc4c2)CCO3)C1 (configuration not stated) the results were TDP1 cell CPT inactive[9.04 µM] and DT40 TDP1 no CPT inconclusive.
Screening CCc1nc(SCC(=O)Nc2ccc(N(C)C)cc2)n[nH]1 returned TDP1 cell CPT 4.6µM, Chronic BCR inh inactive, MCF10A rereplic inactive, DT40 TDP1 no CPT 4.6µM, IL1B secr inh inactive and SW480 rerep inconclusive.
Screening OC[C@@H](O)C(O)[C@H](O)CO returned TDP1 cell CPT inactive and DT40 TDP1 no CPT inactive.
